# Inconclusive results are not listed. A number with no mark means an inactive call. Activity calls are given as the source filed them. Calls follow the shape of the full dose curve.
# Molecular target: 5-hydroxytryptamine receptor 2A (Homo sapiens) (UniProt P28223)
# Assay: 5-hydroxytryptamine receptor 2A (HTR2A) small molecule antagonists, cell-based qHTS assay (AID 1963586); also: nearly all actives have a fitted effect of over 45% in size
# Conditions: HTR2A-CHO cells, DOI-induced calcium flux, fluorescence; series mostly up to 61.5 µM; activity, negative = inhibition: at the top concentration
# Procedure, shortened: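 CHO cells stably expressing human HTR2A were plated for 18 h at 37 C, then loaded with calcium dye for 1 h. Compounds were preincubated 5 min at room temperature before DOI (4 nM solution) was added. Kinetic fluorescence was read for 3 min.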
# % is scaled to controls: 0 for no effect and ±100 for the full control effect; potency is read from the fitted curve at half-maximal effect.
# Chain of 5-hydroxytryptamine receptor 2A (Homo sapiens) (P28223 whole entry, looked up): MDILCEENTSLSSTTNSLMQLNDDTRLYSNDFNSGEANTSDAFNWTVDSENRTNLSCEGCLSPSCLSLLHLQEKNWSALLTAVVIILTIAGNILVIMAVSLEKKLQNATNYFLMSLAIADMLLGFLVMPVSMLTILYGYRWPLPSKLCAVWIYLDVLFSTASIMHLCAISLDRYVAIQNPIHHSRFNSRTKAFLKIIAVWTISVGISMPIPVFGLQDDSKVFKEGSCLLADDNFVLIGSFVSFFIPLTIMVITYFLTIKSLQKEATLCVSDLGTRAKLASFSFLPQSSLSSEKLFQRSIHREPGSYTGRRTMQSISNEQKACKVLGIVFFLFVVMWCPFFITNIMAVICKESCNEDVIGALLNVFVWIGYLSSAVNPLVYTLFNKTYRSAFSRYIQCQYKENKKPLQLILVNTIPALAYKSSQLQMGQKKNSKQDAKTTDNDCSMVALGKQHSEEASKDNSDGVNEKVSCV
SMILES,"activity, negative = inhibition",Potency
O=Cc1ccc(O)c(O)c1O,-19.9% [at 28.5 µM],
c1ccc2sc(SN3CCOCC3)nc2c1,-13% [at 28.5 µM],
O=C(O)Cc1ccc(Cl)cc1Cl,-11.6%,
Cc1ccc([N+](=O)[O-])c(N)c1,-5.48%,
CCN(CC)c1ccc2c(-c3ccccc3C(=O)O)c3ccc(=[N+](CC)CC)cc-3oc2c1,7.51%,
CCCCCCCCCC(C)C=O (configuration not stated),4.82%,
CCC(Cl)CCC(Cl)C(Cl)CC(Cl)C(Cl)C(Cl)CCl (configuration not stated),-1.88%,
OC[C@H]1O[C@@H](OCCc2ccc(O)cc2)[C@H](O)[C@@H](O)[C@@H]1O,11.3% [at 28.5 µM],
CCc1ccc2c(c1)C(=O)c1ccccc1C2=O,19%,
CC(C)c1cccc(C(C)C)c1NC(=O)NS(=O)(=O)c1cc(C(C)(C)O)co1,13%,
[Cl][Au]([Cl])[Cl],3.06%,
C=C[Si]1(C)O[Si](C)(C=C)O[Si](C)(C=C)O[Si](C)(C=C)O1 (configuration not stated),2.1%,
CC1=CCC(C(C)C)C=C1 (configuration not stated),-4.99%,
Cc1ccc(Cl)cc1N,5.88%,
Oc1ccc(Cc2ccccc2)cc1,-21.9%,
Cc1cc(-c2ccc(N=Nc3cc(S(=O)(=O)O)c4ccccc4c3N)c(C)c2)ccc1N=Nc1cc(S(=O)(=O)O)c2ccccc2c1N,1.77%,
CC[C@]12CCCN3CCc4c(n(c5ccccc45)C(=O)C1)[C@@H]32,74.1% [at 28.5 µM],

SMILES,"activity, negative = inhibition",Potency
c1ccc2occc2c1,,0.375 µM (active)
C=CCCCCCC,-8.69%,
COC(=O)/C=C(\C)CCC=C(C)C,-11.3%,
CCN(CCC#N)c1ccc(N=Nc2c(Cl)cc([N+](=O)[O-])cc2Cl)cc1,16.6%,
CCCCCC[C@@H](O)C/C=C\CCCCCCCC(=O)OC,33.4%,
NCCN1CCOCC1,-3.6%,
O=C(c1ccccc1)c1cc(Cl)ccc1O,-22%,
O=C(O)C(=O)Cc1ccccc1,-7.13%,
NCCc1cnc[nH]1,49.8% [at 28.5 µM],
CC/C=C1/OC(=O)c2ccccc21,12.1%,
COC(=O)CCCCCCCC(=O)OC,-0.0839%,
OCCN1CCN(CCO)CC1,-18.4%,
CC/C=C\CCCCCO,12.5%,
c1ccc(-c2nc3ccccc3[nH]2)cc1,-6.15%,
CC(=O)Nc1cccc(N)c1,-3.76%,
COc1ccc(C2CNC(=O)C2)cc1OC1CCCC1 (configuration not stated),3.59% [at 28.5 µM],

# Molecular target: 5-hydroxytryptamine receptor 2A (Homo sapiens) (UniProt P28223)
# Assay: 5-hydroxytryptamine receptor 2A (HTR2A) small molecule agonists, cell-based qHTS assay (AID 1963587); also: nearly all actives have a fitted effect of over 30% in size
# Conditions: HTR2A-CHO cells, calcium flux fluorescence, agonist mode; series mostly up to 76.8 µM; activation: at the top concentration
# Procedure, shortened: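 Kinetic calcium-flux fluorescence (2 min, 1 sec intervals) after compound addition in agonist mode. HTR2A-CHO cells were cultured 18 h, then dye-loaded 1 h at 37 C.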
SMILES,activation,Potency
O=Cc1ccc(O)c(O)c1O,3% [at 35.6 µM],
c1ccc2sc(SN3CCOCC3)nc2c1,-1.99% [at 35.6 µM],
O=C(O)Cc1ccc(Cl)cc1Cl,-6.47%,
Cc1ccc([N+](=O)[O-])c(N)c1,4.51%,
CCN(CC)c1ccc2c(-c3ccccc3C(=O)O)c3ccc(=[N+](CC)CC)cc-3oc2c1,,49 µM (active)
CCCCCCCCCC(C)C=O (configuration not stated),-12.3%,
CCC(Cl)CCC(Cl)C(Cl)CC(Cl)C(Cl)C(Cl)CCl (configuration not stated),2.05%,
CCOc1ccc(NC(C)=O)cc1N,-0.255%,
CCc1ccc2c(c1)C(=O)c1ccccc1C2=O,-3.12%,
CC(C)c1cccc(C(C)C)c1NC(=O)NS(=O)(=O)c1cc(C(C)(C)O)co1,-0.687%,
[Cl][Au]([Cl])[Cl],15.1%,
CCc1oc2ccccc2c1C(=O)c1cc(I)c(O)c(I)c1,-2.62% [at 35.6 µM],
C=C[Si]1(C)O[Si](C)(C=C)O[Si](C)(C=C)O[Si](C)(C=C)O1 (configuration not stated),-5.67%,
CC1=CCC(C(C)C)C=C1 (configuration not stated),1.71%,
Oc1ccc(N=Nc2ccccc2)cc1,-0.778%,
Cc1ccc(Cl)cc1N,0.451%,
Cc1cc(-c2ccc(N=Nc3cc(S(=O)(=O)O)c4ccccc4c3N)c(C)c2)ccc1N=Nc1cc(S(=O)(=O)O)c2ccccc2c1N,-1.11%,
c1ccc2occc2c1,-2.07%,

SMILES,activation,Potency
C=CCCCCCC,-0.129%,
COC(=O)/C=C(\C)CCC=C(C)C,-0.191%,
CCN(CCC#N)c1ccc(N=Nc2c(Cl)cc([N+](=O)[O-])cc2Cl)cc1,0.0775%,
CCCCCC[C@@H](O)C/C=C\CCCCCCCC(=O)OC,-1.07%,
N=C(N)N,0.41% [at 35.6 µM],
NCCN1CCOCC1,-1.39%,
O=C(c1ccccc1)c1cc(Cl)ccc1O,13.6%,
O=C(O)C(=O)Cc1ccccc1,-1.03%,
NCCc1cnc[nH]1,4.77% [at 35.6 µM],
CC/C=C1/OC(=O)c2ccccc21,-1.54%,
O=C1c2ccccc2C(=O)c2c(Cl)cccc21,-3.84% [at 35.6 µM],
COC(=O)CCCCCCCC(=O)OC,0.203%,
OCCN1CCN(CCO)CC1,-0.276%,
CC/C=C\CCCCCO,1.35%,
O=C(NOCC1CC1)c1ccc(F)c(F)c1Nc1ccc(I)cc1Cl,-3.14% [at 35.6 µM],
c1ccc(-c2nc3ccccc3[nH]2)cc1,-6.64%,
CC(=O)Nc1cccc(N)c1,-0.104%,
COc1ccc(C2CNC(=O)C2)cc1OC1CCCC1 (configuration not stated),0.928% [at 35.6 µM],

# Molecular target: Muscarinic acetylcholine receptor M1 (Homo sapiens) (UniProt P11229)
# Assay: Cholinergic receptor muscarinic 1 (CHRM1) small molecule antagonists, cell-based qHTS assay (AID 1963588); also: nearly all actives have a fitted effect of over 40% in size
# Conditions: CHRM1-CHO antagonist mode, calcium flux fluorescence; series mostly up to 61.5 µM; activity, negative = inhibition: at the top concentration
# Procedure, shortened: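 Compounds were tested at 15 concentrations in three independent runs. Dye-loaded CHRM1-CHO cells were exposed 5 min at room temperature before stimulation by acetylcholine added at 50nM. Intracellular calcium was read kinetically on FDSS for 3 min.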
# Chain of Muscarinic acetylcholine receptor M1 (Homo sapiens) (P11229 whole entry, looked up): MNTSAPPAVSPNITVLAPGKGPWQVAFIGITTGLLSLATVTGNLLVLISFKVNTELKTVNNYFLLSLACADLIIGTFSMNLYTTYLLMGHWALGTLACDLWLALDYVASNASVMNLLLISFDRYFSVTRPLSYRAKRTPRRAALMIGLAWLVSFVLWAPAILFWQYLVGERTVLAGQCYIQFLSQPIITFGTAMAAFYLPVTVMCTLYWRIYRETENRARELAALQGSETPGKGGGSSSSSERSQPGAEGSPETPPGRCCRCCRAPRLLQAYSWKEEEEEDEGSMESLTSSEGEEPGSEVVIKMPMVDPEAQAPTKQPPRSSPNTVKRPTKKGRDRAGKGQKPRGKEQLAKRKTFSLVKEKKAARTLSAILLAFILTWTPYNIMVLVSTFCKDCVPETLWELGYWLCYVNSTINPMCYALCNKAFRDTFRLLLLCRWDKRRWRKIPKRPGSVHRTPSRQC
SMILES,"activity, negative = inhibition",Potency
O=Cc1ccc(O)c(O)c1O,12.4% [at 28.3 µM],
c1ccc2sc(SN3CCOCC3)nc2c1,24.8% [at 28.3 µM],
O=C(O)Cc1ccc(Cl)cc1Cl,-0.257%,
Cc1ccc([N+](=O)[O-])c(N)c1,-3.04%,
CCCCCCCCCC(C)C=O (configuration not stated),7.48%,
CCC(Cl)CCC(Cl)C(Cl)CC(Cl)C(Cl)C(Cl)CCl (configuration not stated),19.6%,
CCOc1ccc(NC(C)=O)cc1N,0.287%,
CCc1ccc2c(c1)C(=O)c1ccccc1C2=O,-18.3%,
CC(C)c1cccc(C(C)C)c1NC(=O)NS(=O)(=O)c1cc(C(C)(C)O)co1,-6.78%,
[Cl][Au]([Cl])[Cl],13.2%,
CCc1oc2ccccc2c1C(=O)c1cc(I)c(O)c(I)c1,-31.7% [at 28.3 µM],
C=C[Si]1(C)O[Si](C)(C=C)O[Si](C)(C=C)O[Si](C)(C=C)O1 (configuration not stated),-9.24%,
CC1=CCC(C(C)C)C=C1 (configuration not stated),14.9%,
Oc1ccc(N=Nc2ccccc2)cc1,5.08%,
Cc1ccc(Cl)cc1N,5.02%,
Oc1ccc(Cc2ccccc2)cc1,14.7%,
CC[C@]12CCCN3CCc4c(n(c5ccccc45)C(=O)C1)[C@@H]32,-17.6% [at 28.3 µM],

SMILES,"activity, negative = inhibition",Potency
c1ccc2occc2c1,9.24%,
C=CCCCCCC,7.34%,
COC(=O)/C=C(\C)CCC=C(C)C,-48.4%,
CCN(CCC#N)c1ccc(N=Nc2c(Cl)cc([N+](=O)[O-])cc2Cl)cc1,5.15%,
N=C(N)N,23.4% [at 28.3 µM],
O=C(c1ccccc1)c1cc(Cl)ccc1O,,20 µM (active)
O=C(O)C(=O)Cc1ccccc1,0.23%,
NCCc1cnc[nH]1,20.5% [at 28.3 µM],
CC/C=C1/OC(=O)c2ccccc21,2.8%,
COC(=O)CCCCCCCC(=O)OC,-0.0788%,
OCCN1CCN(CCO)CC1,1.98%,
CC/C=C\CCCCCO,14.9%,
O=C(NOCC1CC1)c1ccc(F)c(F)c1Nc1ccc(I)cc1Cl,-10.7% [at 28.3 µM],
c1ccc(-c2nc3ccccc3[nH]2)cc1,37.8%,
CC(=O)Nc1cccc(N)c1,-70.8%,
COc1ccc(C2CNC(=O)C2)cc1OC1CCCC1 (configuration not stated),14.2% [at 28.3 µM],

# — PubChem BioAssay (Tox21)
